From PubChem BioAssay (NCI)
About 83,000 compounds went through this panel and 20% of them were active in at least one assay; those are over-represented in the sample as a whole.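 Single-dose data. Exposure time 48 hours. Values below 10 considered active.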 Activity calls are given as the source filed them.

The molecules below were run on HL-60(TB) leukemia (assay: NCI-60 one-dose screen, 48 h (100 = growth as untreated, 0 = no growth, -100 = all killed)). Details: 10 µM unless noted.
In the case of `CNC(=O)c1cc(Oc2cccc3nc(NC(=O)Nc4ccc(F)cc4F)ccc23)ccn1`, the growth is reported as 81.8% (inactive). In the case of `O=[N+]([O-])c1ccc(S(=O)(=O)OCCCCOS(=O)(=O)c2ccc([N+](=O)[O-])cc2)cc1`, the growth is reported as 101% (inactive). With `N=c1c(S(=O)(=O)c2ccccc2)cc2c(=O)n3ccccc3nc2n1C1CCCC1` the growth was 104% (inactive). With `COc1ccc(C2CC(c3ccc(OC)c(OC)c3)=NN2C(=O)c2cc(OC)c(OC)c(OC)c2)cc1` (centres undefined) the growth was 5.49% (active). With `C#C[C@@]1(O)[C@@H](CO)O[C@@H](n2cc(Br)c3c(N)ncnc32)[C@@H]1O` the growth was -62.5% (active). In the case of `CC1CN(Cc2ccccc2)C(=O)NC1=O` (centres undefined), the growth is reported as 88.7% (inactive). In the case of `O=C(Nc1ccccc1Cl)c1ccc(NC2=C(Cl)C(=O)N(C3CCCCC3)C2=O)cc1`, the growth is reported as -36.7% [30 µM] (active). `COc1cc(/C=N/NC(=O)c2ccc(-n3cc(-c4ccccc4)nn3)cc2)cc(OC)c1OC` was tested, and the growth was 101% (inactive). In the case of `O=C(Nn1cnc2ccccc21)N1CCCC1`, the growth is reported as 87.1% (inactive). In the case of `CN1CCN(Cc2ccc(NC(=O)c3cncc(C#Cc4cnn5ccccc45)c3)cc2C(F)(F)F)CC1`, the growth is reported as -21.3% (active). In the case of `O=C(CC(NC(=O)OCc1ccccc1)C(=O)OCc1ccccc1)OCc1ccccc1` (centres undefined), the growth is reported as 126% (inactive). `c1ccc(Cn2cc3c(c2)-c2nc(Nc4ccccc4)ncc2CC3)cc1` was tested, and the growth was 79.4% [100 µM] (inactive). For `C/C(=N\N=C1/SCC(=O)N1c1ccccc1)c1ccco1`, the growth was 99% (inactive). In the case of `COc1ccc(-c2nc(Nc3ccc(-c4nc5ccccc5[nH]4)cc3)nc(N3CCOCC3)n2)cc1`, the growth is reported as -46% (active).
